Experimental data reported in PubChem BioAssay AID1159580 (chemical genetic matrix, 2015).
Values joined by “and” are separate entries in the source; they are usually repeats but may differ in a detail not shown here. Equal entries are not always repeated. Out of some 5,500 compounds screened, about 2,000 (36%) were called active. Another 18% or so got no clear call; they are omitted. No stated cut-off is given here; in the data, active means normalized growth mostly below about 0.91 (no sharp cut-off); inconclusive means no clear call, values can overlap the other calls; inactive means mostly above about 0.92. Some of the results follow.

Assay: chemical genetic growth profiling, strain panel (AID 1159580);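 further: tested at 20 µM; growth read once vehicle control cultures reached saturation at 30 °C; 1 = growth at the plate median or of vehicle wells; lower values mean less growth of the strain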
Details: S. cerevisiae deletion strains, growth OD

Measured: normalized growth

CC(C)C1CCC(C(=O)N[C@@H](Cc2ccccc2)C(=O)O)CC1 (some centres not stated)
inactive: locus YAL013W, strain DEP1, active compounds read low 0.994 | locus YAL021C, strain ccr4, active compounds read low 0.97 | locus YAL026C, strain drs2, active compounds read low 0.978 | locus YAL030W, strain snc1, active compounds read low 0.975 | locus YBL061C, strain skt5, active compounds read low 0.973 | locus YBR009C, strain hhf1, active compounds read low 0.983 | locus YBR021W, strain FUR4, active compounds read low 0.969 | locus YBR023C, strain chs3, active compounds read low 0.973 | locus YBR171W, strain sec66, active compounds read low 0.962 | locus YBR229C, strain ROT2, active compounds read low 1.01 | locus YBR231C, strain swc5, active compounds read low 0.956 | locus YBR279W, strain paf1, active compounds read low 0.973 | locus YCL011C, strain gbp2, active compounds read low 0.976 | locus YCL016C, strain dcc1, active compounds read low 0.967 | locus YCL029C, strain bik1, active compounds read low 1.02 | locus YCL061C, strain MRC1, active compounds read low 0.972 | locus YCL069W, strain vba3, active compounds read low 0.979 | locus YCR088W, strain abp1, active compounds read low 0.971 | locus YDL005C, strain med2, active compounds read low 0.974 | locus YDL035C, strain GPR1, active compounds read low 0.982 | locus YDL040C, strain nat1, active compounds read low 0.974 | locus YDL074C, strain BRE1, active compounds read low 0.987 | locus YDL101C, strain DUN1, active compounds read low 1 | locus YDL134C, strain PPH21, active compounds read low 1.01 | locus YDL185W, strain tfp1, active compounds read low 1.02 | locus YDL192W, strain arf1, active compounds read low 1.01 | locus YDR001C, strain nth1, active compounds read low 0.972 | locus YDR069C, strain doa4, active compounds read low 0.986 | locus YDR101C, strain arx1, active compounds read low 1.02 | locus YDR137W, strain rgp1, active compounds read low 0.96 | locus YDR150W, strain NUM1, active compounds read low 0.995 | locus YDR159W, strain sac3, active compounds read low 0.989 | locus YDR162C, strain NBP2, active compounds read low 0.987 | locus YDR195W, strain ref2 0.962 | locus YDR297W, strain sur2, active compounds read low 0.976 | locus YDR318W, strain mcm21, active compounds read low 1.01 | locus YDR334W, strain swr1, active compounds read low 0.968 | locus YDR335W, strain msn5, active compounds read low 0.974 | locus YDR388W, active compounds read low 1.01 | locus YDR392W, strain spt3, active compounds read low 0.985 | locus YDR502C, strain sam2, active compounds read low 1.01 | locus YEL003W, strain gim4, active compounds read low 0.988 | locus YEL037C, strain rad23, active compounds read low 0.971 | locus YEL061C, strain CIN8 (second series), active compounds read low 0.973 | locus YEL061C, strain CIN8, active compounds read low 0.992 | locus YER015W, strain faa2, active compounds read low 0.986 | locus YER016W, strain bim1, active compounds read low 0.98 | locus YER110C, active compounds read low 1.02 | locus YER111C, strain swi4, active compounds read low 0.98 | locus YER155C, strain BEM2 (second series), active compounds read low 0.958 | locus YER155C, strain BEM2, active compounds read low 0.928 | locus YER167W, strain BCK2, active compounds read low 0.994 | locus YFR010W, strain ubp6, active compounds read low 0.968 | locus YGL078C, strain dbp3, active compounds read low 1.01 | locus YGL086W, strain mad1, active compounds read low 1.01 | locus YGL167C, strain pmr1, active compounds read low 0.967 | locus YGL173C, strain kem1, active compounds read low 0.97 | locus YGL227W, strain vid30, active compounds read low 0.969 | locus YGL240W, strain doc1, active compounds read low 0.985 | locus YGL248W, strain PDE1, active compounds read low 1.01 | locus YGL253W, strain hxk2, active compounds read low 0.97 | locus YGR078C, strain PAC10, active compounds read low 0.984 | locus YGR135W, strain pre9, active compounds read low 1.01 | locus YGR229C, strain SMI1, active compounds read low 0.949 | locus YGR252W, strain gcn5, active compounds read low 0.994 | locus YHR013C, strain ard1, active compounds read low 0.953 | locus YHR027C, strain rpn1, active compounds read low 0.993 | locus YHR030C, strain SLT2, active compounds read low 1.01 and 0.98 | locus YHR079C, strain IRE1 (second series), active compounds read low 1.01 | locus YHR079C, strain IRE1, active compounds read low 0.986 | locus YHR094C, strain hxt1, active compounds read low 1.01 | locus YHR129C, strain ARP1, active compounds read low 1.01 | locus YHR142W, strain chs7, active compounds read low 0.965 | locus YHR200W, strain rpn10, active compounds read low 1.01 | locus YIL066C, strain RNR3, active compounds read low 0.989 | locus YIL073C, strain SPO22, active compounds read low 0.989 | locus YIL125W, strain kgd1, active compounds read low 1.01 | locus YIR030C, strain dcg1, active compounds read low 1.02 | locus YJL092W, strain hpr5, active compounds read low 0.983 | locus YJL095W, strain BCK1 (second series), active compounds read low 0.979 | locus YJL095W, strain BCK1, active compounds read low 1 and 1.02 | locus YJL115W, strain asf1, active compounds read low 0.978 | locus YJL129C, strain trk1, active compounds read low 0.963 | locus YJL134W, strain LCB3, active compounds read low 0.996 | locus YJL154C, strain vps35, active compounds read low 0.973 | locus YJL164C, strain tpk1, active compounds read low 0.992 | locus YJL166W, strain qcr8, active compounds read low 0.979 | locus YJL168C, strain set2, active compounds read low 1.01 | locus YJL187C, strain SWE1 (second series), active compounds read low 1.01 | locus YJL187C, strain SWE1, active compounds read low 0.983 | locus YJR043C, strain POL32, active compounds read low 0.99 | locus YJR066W, strain TOR1, active compounds read low 0.956
